# Data as given in PubChem BioAssay.
# Activity calls are given as the source filed them.
# What was measured:
# [1] = target: Albumin (Bos taurus) (UniProt P02769); assay: compounds binding labelled BSA control protein – biochemical, small-molecule microarray, Alexa647 label, 635/667 nm fluorescence, artefact control for SMM control protein annotation, profiling panel (AID 1118); conditions: BSA-A647 binding, fluorescence 635 nm, higher = more signal;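 further: score merges 667 nm emission intensity and signal-to-noise per printed compound spot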
# [2] = probe aXIP binding to arrayed compounds – biochemical, NeuroSMM set, 635/667 nm fluorescence, primary screen (AID 1119); conditions: small-molecule microarray, higher = more signal, called active from +8 up or from −8 down;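 further: probe is the protein aXip251-270 applied at 1 µg/mL to compound-printed slides; binding of probe to printed compounds measured as 667 nm fluorescence plus signal to noise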
# [3] = probe aNOTCH3 binding on compound microarray – biochemical, small-molecule microarray, 635/667 nm fluorescence, primary screen (AID 1120); conditions: higher = more signal;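 further: probe is a biotin-tagged antibody raised against NOTCH3 rather than NOTCH3 protein; score merges spot fluorescence near 667 nm with spot signal to noise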
# [4] = probe aNOTCH2 binding on compound microarray – biochemical, small-molecule microarray, 635/667 nm fluorescence, primary screen (AID 1121); conditions: higher = more signal;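 further: score merges feature fluorescence read at 667 nm with its signal to noise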
# [5] = target: Carbonic anhydrase 2 (Homo sapiens) (UniProt P00918); assay: compounds binding carbonic anhydrase 2 – biochemical, small-molecule microarray, Alexa647-labelled CAII, profiling panel (AID 1122); conditions: CAII-A647 binding fluorescence, higher = more signal
# [6] = COS7 lysate on small-molecule microarray, probe aHis, 635 nm (AID 1123); conditions: COS7 cell lysate, fluorescence, higher = more signal;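 further: z-score combines 667nm fluorescence intensity with signal-to-noise per printed compound spot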
# [7] = probe aLAP1 signal on lysate-treated microarray – cell lysate, small-molecule microarray, COS7 lysate, primary screen (AID 1124); conditions: probe aLAP1, fluorescence, higher = more signal;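 further: lysate comes from COS7 cells expressing LAP1 and is applied at 0.3 µg/mL; score merges spot fluorescence near 667 nm with signal-to-noise over triplicate slides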
# [8] = test system: Sam68 (KHDRBS1); assay: compounds binding KHDRBS1 protein – biochemical, small-molecule microarray, 635 nm fluorescence, primary screen (AID 1125); conditions: higher = more signal;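 further: score merges 667 nm channel intensity with signal to noise over triplicate slides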
# [9] = test system: Chordin-like protein 2 (CHRDL2); assay: compounds binding chordin-like 2 – biochemical, small-molecule microarray, 635 nm fluorescence, primary screen (AID 1126); conditions: fluorescence 635 nm, higher = more signal;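 further: printed compound slides probed with Chrdl2 protein at 4 µg/mL for 1 h at 4 C; score merges 667 nm emission intensity with signal to noise over three replicate slides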
# [10] = target: Concanavalin-A (Canavalia ensiformis) (UniProt P02866); assay: compounds binding concanavalin A lectin – biochemical, small-molecule microarray, Alexa647 label, 635 nm, artefact control for SMM control protein annotation, primary screen (AID 1127); conditions: ConA-A647 binding fluorescence, higher = more signal;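 further: z combines 667 nm emission intensity with signal-to-noise across three replicate slides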
# Chain of Concanavalin-A (Canavalia ensiformis) (P02866 whole entry, looked up): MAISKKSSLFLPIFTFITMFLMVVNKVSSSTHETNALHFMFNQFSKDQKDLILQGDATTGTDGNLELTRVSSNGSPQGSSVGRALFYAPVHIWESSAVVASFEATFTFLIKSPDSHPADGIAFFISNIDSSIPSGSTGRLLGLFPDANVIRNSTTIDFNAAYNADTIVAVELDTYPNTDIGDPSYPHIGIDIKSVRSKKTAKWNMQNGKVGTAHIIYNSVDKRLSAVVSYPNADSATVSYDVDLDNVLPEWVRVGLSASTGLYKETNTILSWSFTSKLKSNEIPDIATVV
# Chain of Albumin (Bos taurus) (P02769 whole entry, looked up): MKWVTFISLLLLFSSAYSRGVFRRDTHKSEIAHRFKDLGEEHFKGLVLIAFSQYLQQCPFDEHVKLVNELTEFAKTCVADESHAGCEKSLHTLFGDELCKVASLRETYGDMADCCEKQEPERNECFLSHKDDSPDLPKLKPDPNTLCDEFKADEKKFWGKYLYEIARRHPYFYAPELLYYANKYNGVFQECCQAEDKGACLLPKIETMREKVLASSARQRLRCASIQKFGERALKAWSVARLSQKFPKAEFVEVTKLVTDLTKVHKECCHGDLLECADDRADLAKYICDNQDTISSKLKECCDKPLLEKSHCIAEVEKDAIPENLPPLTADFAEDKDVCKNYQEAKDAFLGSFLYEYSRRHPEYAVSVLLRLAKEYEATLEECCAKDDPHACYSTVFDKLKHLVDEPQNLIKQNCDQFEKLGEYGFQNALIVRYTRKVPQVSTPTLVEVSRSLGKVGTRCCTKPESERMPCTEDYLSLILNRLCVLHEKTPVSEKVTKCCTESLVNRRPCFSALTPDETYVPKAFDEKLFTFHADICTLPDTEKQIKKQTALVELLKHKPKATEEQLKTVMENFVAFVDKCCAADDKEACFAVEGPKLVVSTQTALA
Structure (SMILES),composite z-score [1],composite Z-score [2],composite z-score [3],composite z-score [4],composite z-score [5],composite z-score [6],composite z-score [7],composite z-score [8],composite z-score [9],composite z-score [10]
CC(C)C(=C=CC[C@H](O)c1cccc(OCCO)c1)C[C@H](O)COCc1ccccc1,-0.0081,1.64 (inactive),0.119,-0.0562,0.235,1.22,-0.125,0.166,-0.101,0.0514
COCCOC(=O)N1C(=O)[C@@]2(c3cc(C#CCCO)ccc31)[C@H](c1ccc(O)cc1)N1[C@H](c3ccccc3)[C@H](c3ccccc3)OC(=O)[C@H]1[C@@H]2C(N)=O,0.136,0.257 (inactive),-0.0967,-0.0956,0.738,0.831,1.73,0.761,-0.552,0.59
COCCOC(=O)N1C(=O)[C@@]2(c3cc(C#CCNC(N)=O)ccc31)[C@H](c1ccc(O)cc1)N1[C@H](c3ccccc3)[C@H](c3ccccc3)OC(=O)[C@H]1[C@@H]2C(=O)Nc1nc2ccccc2s1,0.0631,-0.162 (inactive),0.111,-0.0432,0.266,1.17,0.243,0.942,0.554,1.09
C=CCOC(=O)[C@H]1[C@@H]2C(=O)O[C@@H](c3ccccc3)[C@@H](c3ccccc3)N2[C@@H](c2ccc(OCCOC(=O)[C@@H]3C[C@@H]4C(=O)NCC(=O)N4[C@@H]3c3ccc(O)cc3)cc2)[C@]12C(=O)Nc1ccccc12,0.212,1.07 (inactive),0.0006,-0.168,0.475,2.45,0.537,1.29,1.32,1.11
Cc1cc(C)cc(N2C(=O)CS(=O)(=O)C2c2cccc([N+](=O)[O-])c2)c1 (stereo not given),0.785,1.97 (inactive),0.799,0.189,0.547,1.73,1.36,0.828,0.433,0.989
O=C(OCCF)C1=CCC(c2cccc(Cl)c2)O1 (stereo not given),0.374,0.13 (inactive),-0.191,-0.199,0.593,0.751,0.142,0.748,-0.165,0.532
COCCOC(=O)N1C(=O)[C@@]2(c3cc(C#Cc4ccc(OC)cc4)ccc31)[C@H](C(=O)N1CCN(c3ncccn3)CC1)[C@H]1C(=O)O[C@H](c3ccccc3)[C@H](c3ccccc3)N1[C@@H]2c1ccc(O)cc1,0.259,0.0527 (inactive),-0.112,-0.0277,0.287,0.722,0.232,0.634,-0.0397,0.762
COCCOC(=O)N1C(=O)[C@@]2(c3cc(C#CC4=CCCCC4)ccc31)[C@H](C(=O)NC[C@H](O)c1ccccc1)[C@H]1C(=O)O[C@H](c3ccccc3)[C@H](c3ccccc3)N1[C@@H]2c1ccc(O)cc1,0.112,0.0886 (inactive),0.184,0.103,0.521,0.824,0.992,1.29,1.12,1
CC(=CC1CCCCC1)[C@@H](NC(=O)c1ccc(C(F)(F)F)cc1)c1ccc(-c2ccccc2)cc1,0.938,-0.193 (inactive),-0.0311,0.0181,-0.0824,-0.261,-0.223,-0.946,-0.371,-0.0536
O=C1[C@]2(CO)C=C(Br)[C@@H](C[C@@H]2c2ccccc2)[C@@]12CO2,-0.102,0.689 (inactive),-0.0763,-0.16,0.129,-0.307,-0.139,-0.566,0.0616,0.195
COC(=O)C(CC#Cc1ccc2c(c1)[C@]1(C(=O)N2)[C@H](C(=O)NC[C@H](O)c2ccccc2)[C@H]2C(=O)O[C@H](c3ccccc3)[C@H](c3ccccc3)N2[C@@H]1c1ccc(OCCO)cc1)C(=O)OC,0.516,2.12 (inactive),1.4,0.146,0.556,2.94,0.811,1.27,0.75,1.02
O=C1O[C@@H](c2ccccc2)[C@@H](c2ccccc2)N2[C@@H](c3ccc(O)cc3)[C@]3(C(=O)Nc4ccc(C#CC5(O)CCCCCC5)cc43)[C@@H](C(=O)N3CCCCCCC3)[C@H]12,0.748,6.76 (inactive),2.12,1.06,0.742,3.88,0.894,1.33,1.55,1.12
COc1ccc(C#Cc2ccc3c(c2)[C@]2(C(=O)N3)[C@H](C(=O)NC[C@H](O)c3ccccc3)[C@H]3C(=O)O[C@H](c4ccccc4)[C@H](c4ccccc4)N3[C@@H]2c2ccc(OCCO)cc2)cc1,0.265,0.53 (inactive),0.196,-0.125,0.357,1.97,0.635,1.33,0.473,1.17
O=C1O[C@@H](c2ccccc2)[C@@H](c2ccccc2)N2[C@@H](c3ccc(OCCO)cc3)[C@]3(C(=O)Nc4ccc(C#CC5=CCCCC5)cc43)[C@@H](C(=O)O)[C@H]12,0.953,0.556 (inactive),0.206,0.0588,0.499,0.866,0.711,1.3,0.0501,1.16
COc1cccc(C(=O)O[C@H]2CC[C@]3(C)C4=C(CCC3C2(C)C)[C@]2(C)CC[C@H]([C@H](C)CCCC(C)C)[C@@]2(C)CC4)c1 (stereo not given in full),0.111,-0.424 (inactive),-0.0414,-0.132,0.202,0.279,-0.147,0.166,0.585,0.254
COCCOC(=O)N1C(=O)[C@@]2(c3ccccc31)[C@H](C(=O)Nc1nc3ccccc3s1)[C@H]1C(=O)O[C@H](c3ccccc3)[C@H](c3ccccc3)N1[C@@H]2c1ccc(OCCO)cc1,0.735,-0.533 (inactive),0.127,-0.169,0.287,2.33,1.39,1.29,0.594,1.16
C=C(COC)/C(=C/C[C@H](OC(=O)c1ccncc1)c1cccc(OCCO)c1)c1cc(C(=O)OC)ccc1OC,0.374,0.415 (inactive),-0.0006,-0.146,0.697,0.75,0.343,0.908,-0.386,-0.163
CN(C)CCCCCCNC(=O)[C@H]1C[C@H]2C(=O)N[C@@H](CCCCN)C(=O)N2[C@H]1c1ccc(O)cc1,0.987,5.54 (inactive),1.78,0.657,0.586,4.3,1.16,1.34,1.45,1.25
COc1cc(C(O)C2C=CC3C(=O)N(c4ccccc4)C(=O)C3N2Nc2ccc(C#N)cc2)cc(OC)c1OC (stereo not given),1.01,0.0402 (inactive),0.178,0.135,0.883,3.23,1.26,1.32,-1.05,1.21
C=CCOC(=O)[C@@H]1[C@H]2C(=O)O[C@H](c3ccccc3)[C@H](c3ccccc3)N2[C@H](c2ccc(OCCOC(=O)[C@@H]3C[C@@H]4C(=O)NCC(=O)N4[C@@H]3c3cccc(OCCO)c3)cc2)[C@@]12C(=O)Nc1ccc(I)cc12,-0.991,-0.0135 (inactive),-0.0835,-0.0242,0.501,1.59,0.875,1.3,0.926,0.964
Cc1ccc([C@H]2[C@H](C(=O)O)[C@H](Sc3ccccc3)[C@@H](C(C)C)N2S(=O)(=O)c2ccc(C)cc2)cc1,0.907,0.497 (inactive),0.249,0.0303,0.66,2.25,0.722,1.31,-0.299,1.09
C=CC[C@@H](OC(=O)Nc1ccc(OC)cc1)c1ccc(O)c2ccccc12,0.32,0.786 (inactive),0.278,-0.133,0.349,1.53,-0.09,1.3,1.34,0.913
CC(C)NC(=O)[C@@H]1c2ccccc2C(=O)N(Cc2ccccc2)[C@H]1c1ccc(CO)cc1,-0.113,0.601 (inactive),0.0237,-0.0638,0.706,2.01,0.821,-0.598,-1.38,-0.717
CCOC(=O)C1=CC[C@@H](c2ccccc2Cl)N(S(=O)(=O)c2ccc(C)cc2)C1,0.963,0.817 (inactive),0.0738,0.145,0.563,2.04,0.837,1.06,-1.04,1.04
[N-]=[N+]=NCc1ccccc1C[C@@]1(C(=O)NCC(O)CO)N=C(c2ccc(OCCCO)cc2)O[C@@H]1c1ccccc1CN=[N+]=[N-] (stereo not given in full),1.01,-0.082 (inactive),0.319,-0.0335,0.546,3.29,-0.0011,1.29,-0.257,1.1
COCCOC(=O)N1C(=O)[C@@]2(c3cc(C#CCC(C(=O)OC)C(=O)OC)ccc31)[C@H](C(=O)N1CCCCCCC1)[C@H]1C(=O)O[C@H](c3ccccc3)[C@H](c3ccccc3)N1[C@@H]2c1ccc(OCCO)cc1,0.786,4.41 (inactive),1.61,0.738,0.643,3.78,1.06,1.3,1.53,1.15
COc1ccc([Si](C)(C)[C@@H]2[C@@H](CCn3cc([C@H](O)c4ccccc4)nn3)O[C@]3(C(=O)N(Cc4cccc(N5CCOC5=O)c4)c4ccccc43)[C@H]2C)cc1,-0.424,0.25 (inactive),-0.259,-0.175,-0.208,-0.359,-0.0364,-0.217,-1.14,-0.348
COc1c(C)cc(-c2cc3c(c(-c4ccc(Oc5ccccc5)cc4)n2)[Si](C(C)C)(C(C)C)OC3)cc1C,-0.237,-0.591 (inactive),0.0208,0.0016,-0.229,-0.202,0.151,-1.07,-0.206,-0.52
COCCOC(=O)N1C(=O)[C@@]2(c3cc(C#CCCO)ccc31)[C@H](c1ccccc1OCCO)N1[C@H](c3ccccc3)[C@H](c3ccccc3)OC(=O)[C@H]1[C@@H]2C(=O)N1CCN(c2ncccn2)CC1,0.602,0.341 (inactive),0.413,0.123,0.539,2.02,0.505,1.12,0.52,1.15
[N-]=[N+]=NCc1ccccc1C[C@@]1(C(=O)N2CCOCC2)N=C(c2ccc(OCCCO)cc2)O[C@@H]1c1ccccc1CN=[N+]=[N-],0.922,0.696 (inactive),0.713,0.266,0.586,2.61,1.29,1.31,-0.725,1.14
